The nature of this assay: cell-free HIV fusion peptide-binding blockers – biochemical, uHTS, fluorescence dequenching, primary screen (AID 1986). As to conditions: 30 min, stronger effect = higher value.
The mark [1] stands for this setting: measured here: repeat confirmation average inhibition, at 18.6 µM.

Among all 290,000 compounds or so, about 890 (0.31%) were called active. Cut-off read from the data, not from the text of the source: active = inhibition mostly above about 52% (no sharp cut-off); inactive = mostly below about 76%. This excerpt belongs to a sample that is enriched for actives.

Drawing on PubChem BioAssay AID1986 (Sanford-Burnham Center for Chemical Genomics, 2009), this text covers inhibition for 61 compounds.

Regarding `COc1cc(/C=C2/C(=O)ON=C2c2ccccc2)ccc1O`, the inhibition (at 20 µM) was 10.6% (inactive).

Turning to `CN1CC2([N+](=O)[O-])CC=C(OCCO)C([N+](=O)[O-])(C1)C2` (stereo unspecified), the inhibition (at 20 µM) was 0.4% (inactive).

`CC(=O)Nc1ccc(/C=N/Nc2ccc(C(=O)c3c(C)cc4ccccn34)cc2[N+](=O)[O-])cc1`: the inhibition (at 20 µM) was -5.5% (inactive).

For the compound `N#Cc1c(-c2ccccc2)nc(SCC(=O)Nc2ccccc2F)[nH]c1=O`, the inhibition (at 20 µM) is 14.2% (inactive).

For the compound `O=C(O)CCCNc1cc(N2CCN(C(=O)c3ccco3)CC2)c2noc3c2c1C(=O)c1ccccc1-3`, the inhibition (at 20 µM) is 70% (active).

As to `CCOC(=O)c1ccccc1N1C(=O)C2Sc3[nH]c(=O)sc3C(/C=C/c3ccccc3)C2C1=O` (stereo unspecified), the inhibition (at 20 µM) is 31.6% (inactive).

Regarding `CC(C)CC(C(=O)O)N1C(=O)C2C3c4ccccc4C(c4ccccc43)[C@@H]2C1=O` (stereo partly specified), for the setting “at 20 µM”, the inhibition is -0.8% (inactive).

For the compound `CC(C)(C)NC(=O)NC(=O)COC(=O)c1cccc(NS(=O)(=O)c2ccc(F)c(F)c2)c1`, the inhibition (at 20 µM) was 5.9% (inactive).

`CC1=NN(c2nc(-c3ccccc3)cs2)C(=O)C1`: for the setting “at 20 µM”, the inhibition was 47.5% (inactive).

`COc1cc(/C=C2/SC(=S)N(Cc3ccccc3)C2=O)ccc1O`: the inhibition (at 20 µM) is 6% (inactive).

As to `COc1ccccc1-c1ccc(/C=C2\C=CC(=O)O2)o1`, the inhibition runs as follows: (at 20 µM) 70.7% (active); under setting [1], 59%.

Take `COc1cccc(-n2c(C)cc(/C=C3/C(=N)N4C(=NC3=O)SN=C4S(C)(=O)=O)c2C)c1`: under “at 20 µM”, the inhibition was 148% (inactive).

In the case of `O=C1NC(=S)S/C1=C/c1ccc(N2CCOCC2)o1`, the inhibition (at 20 µM) is 18.7% (inactive).

Turning to `CC(NC(=O)c1ccc2c(c1)OCO2)c1ccccc1` (stereo unspecified), the inhibition (at 20 µM) was 0.3% (inactive).

For `Cc1cc(C)c(NC(=O)CCCSc2nnc(N)s2)c(C)c1`, the inhibition (at 20 µM) was -0.5% (inactive).

With `CN1CCN(c2ccc(NC(=O)COc3ccccc3[N+](=O)[O-])cc2)CC1`, where the note is “at 20 µM”, the inhibition is -1.4% (inactive).

For `Cn1cc(/C=C2\SC(=S)N(NC(=O)c3ccccc3Cl)C2=O)c2ccccc21`, the inhibition reads like this: (at 20 µM) 66.4% (active); under setting [1], 117%.

As for `CC(C)=NNc1nc2sc3c(c2c(=O)[nH]1)CC(C)(C)OC3`, where the note is “at 20 µM”, the inhibition is 6.1% (inactive).

As to `COc1ccccc1NC(=O)/C(C#N)=C/C=C/c1ccco1`, the inhibition (at 20 µM) is 24.1% (inactive).

Take `N#C/C(=N\Nc1cccc([N+](=O)[O-])c1)C(=O)c1ccc(Br)cc1`: the inhibition (at 20 µM) was 63.4% (active).

For `N/C(=N\NC(=O)c1ccccc1Cl)c1cc2ccccc2oc1=O`, for the setting “at 20 µM”, the inhibition was 0.3% (inactive).

For `CC(C)Cc1nc(S(=O)(=O)c2ccc(Cl)cc2)c(N2CCOCC2)o1`, where the note is “at 20 µM”, the inhibition is 1.2% (inactive).

Turning to `O=C(CN1C(=O)/C(=C/c2ccco2)SC1=S)Nc1ccc(O)c(C(=O)O)c1`, the inhibition (at 20 µM) is 58.3% (active).

Regarding `O=C1S/C(=C\C=C\c2ccco2)C(=O)N1c1ccccc1`, the inhibition (at 20 µM) was 54.9% (inactive) and the inhibition under setting [1] amounted to -0.6%.

In the case of `COCCN(CCOC)Cc1c(O)ccc2c1O/C(=C\c1ccc(C)o1)C2=O`, the inhibition (at 20 µM) was 27.4% (inactive).

`c1ccc(-c2csc(-c3ccncc3)n2)cc1`: the inhibition (at 20 µM) is 0.1% (inactive).

In the case of `O=C(NCc1ccco1)c1ccc(Cl)nc1`, the inhibition (at 20 µM) is -2% (inactive).

`O=C(CN1CCN(c2ccccc2F)CC1)c1c[nH]c2ccc(F)cc12`: the inhibition (at 20 µM) was 4% (inactive).

As for `Cc1ccc(C(=O)CC(C(=O)O)n2cncn2)cc1` (stereo unspecified), the inhibition (at 20 µM) was 1.7% (inactive).

As for `Cc1nn(CC(=O)N2CCCC2)c(=O)c2nn(-c3ccccc3)c(C)c12`, for the setting “at 20 µM”, the inhibition was 0.3% (inactive).

As to `COc1cc(/C=C2\SC(=O)NC2=O)ccc1Oc1ccc([N+](=O)[O-])cn1`, where the note is “at 20 µM”, the inhibition was 13.1% (inactive).

As to `COc1ccc(CCN2CCCn3c2nc2c3c(=O)n(CC(C)C)c(=O)n2C)cc1OC`, under “at 20 µM”, the inhibition was 0.5% (inactive).

With `Cn1nnnc1SCc1ccccc1F`, the inhibition (at 20 µM) was 2.4% (inactive).

On to `CN1C(=S)N(c2cccnc2)C(=O)/C1=C\c1ccc(N(C)C)cc1`, for which the inhibition (at 20 µM) is 6.7% (inactive).

Consider `COC(=O)CC1COc2ccccc2N1C(=O)c1ccc(Cl)cc1` (stereo unspecified), for which the inhibition (at 20 µM) is -3% (inactive).

On to `Cc1cc(NC(=O)CCCC(=O)N(CC(=O)NC2CCCCC2)c2ccccc2)no1`, for which the inhibition (at 20 µM) is -0.7% (inactive).

Regarding `CCCCn1c(N)c(NCc2ccccc2OC)c(=O)[nH]c1=O`, the inhibition (at 20 µM) is 2.3% (inactive).

As to `O=C(NCCSCc1c(F)cccc1Cl)c1ccco1`, the inhibition (at 20 µM) was -1.3% (inactive).

As for `CC(=O)Nc1sc(N/N=C/c2ccc(C)cc2)nc1-c1ccc(C)cc1`, the inhibition (at 20 µM) is -3% (inactive).

Regarding `COC(=O)Cn1ncc(N2C3CC(CC(C)(C)C3)C2C)c(Cl)c1=O` (stereo unspecified), under “at 20 µM”, the inhibition is 1.1% (inactive).

Consider `CCOc1ccc(C(=O)Nc2ccc3c(c2)C(=O)NC3=O)cc1`, for which, where the note is “at 20 µM”, the inhibition was 2.2% (inactive).

Take `O=C1C=C(Nc2ccc(Cl)cc2)C(=O)N1c1ccc(Cl)cc1`: the inhibition (at 20 µM) is 54.8% (active).

Take `N#C/C(=C\c1ccc(N2CCOCC2)o1)C(=O)NCCc1ccccc1`: the inhibition (at 20 µM) was 110% (active).

As for `N#Cc1cc(C(=O)c2ccccc2O)cn(-c2nccs2)c1=O`, the inhibition (at 20 µM) was 52.8% (active) and the inhibition under setting [1] stood at 99.4%.

As for `CCN(CC)c1ccc(NC(=O)COC(=O)/C=C/c2nc3ccccc3s2)cc1`, the inhibition (at 20 µM) was -1.3% (inactive).

With `Cc1cccc(NC(=O)NC2CCCc3ccccc32)c1` (stereo unspecified), the inhibition (at 20 µM) was -2.1% (inactive).

In the case of `COc1ccc(OC)c(CCNC(=O)c2ccc3c(c2)N(Cc2ccc(F)cc2)CCS3)c1`, for the setting “at 20 µM”, the inhibition is -0.6% (inactive).

For the compound `COc1ccccc1CN(C)C(=O)CNC(=O)c1cccc(Cl)c1`, the inhibition (at 20 µM) was 0.2% (inactive).

Consider `Cc1c(N2C(=O)/C(=C\c3ccc(N(C)C)cc3)N(C)C2=S)c(=O)n(-c2ccccc2)n1C`, for which the inhibition runs as follows: (at 20 µM) 52.4% (active); under setting [1], 74.6%.

As for `CCCn1nc([N+](=O)[O-])c(C(C#N)c2nc3ccccc3o2)c(Cl)c1=O` (stereo unspecified), the inhibition (at 20 µM) is 51.5% (active).

Turning to `CCOC(=O)CNC(=O)Cn1cnc2c(nnn2-c2ccccc2)c1=O`, the inhibition (at 20 µM) is -0.8% (inactive).

With `CC1(C)Cc2nc3sc4c(N5CCCC5)nnnc4c3cc2CO1`, for the setting “at 20 µM”, the inhibition is 0.1% (inactive).

Regarding `COC(=O)C(=Cc1ccc(-c2ccsc2C(=O)OC)o1)C(=O)OC`, where the note is “at 20 µM”, the inhibition was -1% (inactive).

As to `O=C(NC1CC1)C1CCN(C2CCN(C(=O)Cc3ccc4c(c3)OCO4)CC2)CC1`, the inhibition (at 20 µM) is 0.5% (inactive).

In the case of `O=C(O)c1cc(-c2ccc(/C=C3/SC(=S)N(Cc4ccccc4)C3=O)o2)ccc1Cl`, the inhibition (at 20 µM) is 58.1% (active).

Consider `CCc1ccc2[nH]c3nc(SCc4nnc(-c5ccc(C)cc5)o4)nnc3c2c1`, for which, for the setting “at 20 µM”, the inhibition was 1.4% (inactive).

As to `CC(C)n1cc(C(=O)c2ccccc2O)cc(C#N)c1=O`, the inhibition (at 20 µM) was -0.9% (inactive).

For the compound `COc1cc(/C=C2/C(=N)N3C(=NC2=O)SN=C3S(=O)(=O)C(C)C)ccc1OS(=O)(=O)c1ccccc1`, the inhibition (at 20 µM) was 71.6% (active).

Consider `COc1ccc(C(=O)N2C(=S)NC(=O)/C2=C\c2ccc(C)cc2)cc1`, for which the inhibition (at 20 µM) is 43.1% (inactive).

With `COc1cc(N2CCCC2)c(OC)cc1/C=c1/sc2nc3ccccc3n2c1=O`, the inhibition (at 20 µM) was -3.3% (inactive).

As for `Cc1ccc(C)c(S(=O)(=O)Nc2ccc(C(=O)NCCCN3CCCC3=O)cc2)c1`, the inhibition (at 20 µM) is 0.7% (inactive).

Usually inhibition stands for the drop in the measured response relative to a control, in per cent.
